From PubChem BioAssay (NCATS)
Inconclusive results are not listed. A call without a number means that no potency is given here. Calls of active or inactive are those of the source. The call rests on the fitted dose curve; in most records, active means well fitted curve in the direction sought with a large enough effect; inconclusive means small, poorly fitted or top-dose-only effect, or another doubt; inactive means no such curve, though single readings can be large; an effect the other way counts as inactive or inconclusive.

Tests used:
[1] = target: N-terminal Xaa-Pro-Lys N-methyltransferase 1 (Homo sapiens) (UniProt Q9BV86); assay: qHTS Assay for Inhibitors of N-terminal methyltransferase 1 (NTMT1): LOPAC validation of the NTMT1 SAHH-coupled ThioGlo3 Assay (AID 1347143);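 further: SAH from peptide methylation measured as thiol fluorescence via SAHH coupling and ThioGlo3; nearly all actives have a fitted effect of over 70% in size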; further: potency means the concentration at half of the fitted maximal effect
Method in brief: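 In this qHTS pilot against the LOPAC set, 125nM NTMT1 met compounds tested at multiple concentrations, and fluorescence was normalized to background.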

[2] = tested on: Zika virus NS2B-NS3 protease (unlinked); assay: Optimization of GU AMC qHTS for Zika virus inhibitors: Unlinked NS2B-NS3 protease assay (AID 1347151); further: nearly all actives have a fitted effect of over 80% in size; further: potency means the concentration at half of the fitted maximal effect
Method in brief: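 Unlinked protease (25 nM final); buffer 10 mM Tris-HCl pH 8.0 + 0.01% Tween 20; AMC substrate; 15 min RT, dark; Δfluorescence normalized to no-inhibitor/no-enzyme controls; 4-parameter Hill fit.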

[3] = tested on: Zika virus NS2B-NS3 protease; assay: Primary screen GU AMC qHTS for Zika virus inhibitors (AID 1347154); further: nearly all actives have a fitted effect of over 70% in size
Method in brief: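 Unlinked Zika NS2B hydrophilic domain/NS3 protease domain noncovalent complex (25 nM final) in 10 mM Tris-HCl pH 8.0, 0.01% Tween 20, with AMC peptide substrate. Fluorescence (ex 340, em 450 nm) change over 15 min, room temperature; percent inhibition fitted to 4-parameter Hill equation.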

[4] = target: Furin (Homo sapiens) (UniProt P09958); assay: Furin counterscreen qHTS for Zika virus inhibitors (AID 1347149);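 further: purified recombinant full-length human furin enzyme at 5 nM; fluorescence gain from furin cutting a BOC-RVRR-AMC peptide substrate over 15 min; top concentration of the series differs between compounds; nearly all actives have a fitted effect of over 70% in size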
Method in brief: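 Counterscreen measures cleavage of 2 microM BOC-RVRR-AMC, below its ~15 microM Km, by 5 nM full-length human furin at pH 7.0 after a 15-min compound preincubation. Inhibition derives from the 15-min fluorescence increase at 37C.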

[5] = tested on: Zika virus NS2B-NS3 protease (linked construct); assay: Confirmatory screen NINDS AMC qHTS for Zika virus inhibitors (AID 1347152); further: nearly all actives have a fitted effect of over 70% in size; further: potency means the concentration at half of the fitted maximal effect
Method in brief: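 Enzyme (1 nM, linked construct) was preincubated with compound for 15 minutes at room temperature in 10 mM Tris-HCl pH 8.0 with 0.01% Tween 20. Bz-Nle-Lys-Arg-Arg-AMC was then added to 10 microM, and AMC fluorescence was recorded immediately and after 15 minutes.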

[6] = tested on: Zika virus NS2B-NS3 protease (unlinked complex); assay: Confirmatory screen GU AMC qHTS for Zika virus inhibitors (AID 1347153); further: nearly all actives have a fitted effect of over 70% in size
Method in brief: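 Fluorescence change (ex 340/em 450 nm) over 15 min, ~20% substrate conversion, normalized to no-inhibitor and no-enzyme controls, then Hill-fitted. Unlinked protease at 25 nM; AMC peptide 10 µM.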

[7] = Confirmatory screen GU Rhodamine qHTS for Zika virus inhibitors qHTS (AID 1347157); further: nearly all actives have a fitted effect of over 70% in size; further: potency means the concentration at half of the fitted maximal effect
Method in brief: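 Percent inhibition derives from the 15-min fluorescence change (ex 480, em 540 nm), normalized to no-enzyme and no-inhibitor wells. Reactions contained 25 nM NS2B-NS3 complex and 1.5 microM substrate in 10 mM Tris-HCl pH 8.0.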

Chain of Furin (Homo sapiens) (P09958 whole entry, looked up): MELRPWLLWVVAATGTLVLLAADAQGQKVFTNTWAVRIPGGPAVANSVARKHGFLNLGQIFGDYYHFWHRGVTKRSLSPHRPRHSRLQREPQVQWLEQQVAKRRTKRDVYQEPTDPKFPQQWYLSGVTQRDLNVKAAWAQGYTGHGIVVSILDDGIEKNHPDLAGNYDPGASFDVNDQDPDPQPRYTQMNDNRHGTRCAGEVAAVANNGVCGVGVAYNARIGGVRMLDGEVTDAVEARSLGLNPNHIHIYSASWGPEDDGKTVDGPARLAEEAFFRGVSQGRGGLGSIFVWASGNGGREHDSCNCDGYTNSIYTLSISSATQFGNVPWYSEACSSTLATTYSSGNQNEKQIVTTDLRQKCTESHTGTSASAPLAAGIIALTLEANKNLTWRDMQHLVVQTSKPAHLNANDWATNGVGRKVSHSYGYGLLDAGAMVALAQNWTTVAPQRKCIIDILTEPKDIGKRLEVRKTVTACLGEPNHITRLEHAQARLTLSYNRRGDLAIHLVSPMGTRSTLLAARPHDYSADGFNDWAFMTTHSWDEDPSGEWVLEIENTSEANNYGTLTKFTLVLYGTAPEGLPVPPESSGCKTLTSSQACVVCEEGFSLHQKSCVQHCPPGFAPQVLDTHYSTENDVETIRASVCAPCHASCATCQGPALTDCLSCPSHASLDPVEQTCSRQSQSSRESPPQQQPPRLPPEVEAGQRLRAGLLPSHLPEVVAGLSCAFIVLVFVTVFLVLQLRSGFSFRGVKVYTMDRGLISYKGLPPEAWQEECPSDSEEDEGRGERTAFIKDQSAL
Chain of N-terminal Xaa-Pro-Lys N-methyltransferase 1 (Homo sapiens) (Q9BV86 whole entry, looked up): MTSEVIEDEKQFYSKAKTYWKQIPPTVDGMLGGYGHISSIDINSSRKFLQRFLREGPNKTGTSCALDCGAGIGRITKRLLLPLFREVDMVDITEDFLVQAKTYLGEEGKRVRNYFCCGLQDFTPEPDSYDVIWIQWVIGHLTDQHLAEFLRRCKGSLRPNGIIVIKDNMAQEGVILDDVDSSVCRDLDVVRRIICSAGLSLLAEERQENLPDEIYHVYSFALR

What does the source list for `NC(N)=Nc1ccc2[nH]c3c(c2c1)C[C@@]1(O)[C@H]2Cc4ccc(O)c5c4[C@@]1(CCN2CC1CC1)[C@H]3O5`?
Potency [1]: 22.4 µM (active); Potency [2]: inactive

With `C=CCN1C[C@@H](C)N([C@H](c2ccc(C(=O)N(CC)CC)cc2)c2cccc(OC)c2)C[C@@H]1C` as the molecule, how does the Potency [1] read?
Its Potency is “inactive”.

And the Potency [2]?
The Potency was “inactive”.

Which Potency [2] does the source give for `O=C1CC[C@@]2(O)C3Cc4ccc(O)c5c4C2(CCN3CC2CC2)[C@H]1O5` (stereo partly drawn) here?
The Potency was “inactive”.

Which Potency [1] does the source give for `CN1C2CCC1CC(OC(c1ccccc1)c1ccccc1N)C2` (stereo not drawn) here?
The Potency was “inactive”.

And the Potency [2]?
The Potency was “inactive”.

And the Potency [3]?
Its Potency is “inactive”.

For `C[C@@]1(C(=O)O)CC[C@]2(C)CC[C@]3(C)C4=CC(=O)c5cc(O)c(O)cc5[C@]4(C)CC[C@@]3(C)[C@@H]2C1`, which Potency [4] is on record?
The Potency was “inactive”.

And the Potency [5]?
The Potency was “inactive”.

And the Potency [6]?
The Potency was “inactive”.

And the Potency [7]?
Its Potency is 2.42 µM (active).

For `NC(=O)c1ccc(OCC(O)CN2CC=C(c3ccc(F)cc3)CC2)cc1` (stereo not drawn), which Potency [2] is on record?
The Potency was “inactive”.

Which results are given for `N[C@@H](Cn1oc(=O)[nH]c1=O)C(=O)O`?
Potency [1]: inactive; Potency [2]: inactive; Potency [3]: inactive

With `OC1CCCCC1N1CCC(c2ccccc2)CC1` (stereo not drawn) as the molecule, how does the Potency [1] read?
The Potency was “inactive”.

And the Potency [2]?
The Potency was “inactive”.

With `CCCN(CCC)C1CCc2cccc(O)c2C1` (stereo not drawn) as the molecule, how does the Potency [1] read?
Its Potency is “inactive”.

And the Potency [2]?
Its Potency is “inactive”.

And the Potency [3]?
Its Potency is “inactive”.

Which Potency [1] does the source give for `C[N+](C)(C)CC#CCN1CCCC1=O` here?
Its Potency is 28.2 µM (active).

And the Potency [2]?
The Potency was “inactive”.

What about the Potency [3] of the same molecule?
Its Potency is “inactive”.

For `CC(C)(C)OC(=O)NC1[C@H]2CNC[C@@H]12` (stereo partly drawn), which Potency [1] is on record?
The Potency was “inactive”.

And the Potency [2]?
Its Potency is “inactive”.

With `C[N+]1(C)CCN(c2ccccc2)CC1` as the molecule, how does the Potency [1] read?
The Potency was 28.2 µM (active).

What about the Potency [2] of the same molecule?
Its Potency is “inactive”.

What about the Potency [3] of the same molecule?
The Potency was “inactive”.

For `NCC(CP(=O)(O)O)c1ccc(Cl)cc1` (stereo not drawn), which Potency [1] is on record?
Its Potency is “inactive”.

And the Potency [2]?
The Potency was “inactive”.

And the Potency [3]?
Its Potency is “inactive”.

For `CP(=O)(O)C1=CCNCC1`, which Potency [1] is on record?
The Potency was “inactive”.

What about the Potency [2] of the same molecule?
Its Potency is “inactive”.

And the Potency [3]?
Its Potency is “inactive”.

Which Potency [1] does the source give for `C[N+](C)(C)CC#CCOC(=O)Nc1cccc(Cl)c1` here?
The Potency was “inactive”.

What about the Potency [2] of the same molecule?
The Potency was “inactive”.

And the Potency [3]?
The Potency was “inactive”.

Which Potency [2] does the source give for `CN1CCC[C@@H]1Cc1c[nH]c2ccc(Nc3ncccc3[N+](=O)[O-])cc12` here?
The Potency was “inactive”.

With `CCCN(CCC)CCc1ccc(O)c(O)c1` as the molecule, how does the Potency [1] read?
Its Potency is “inactive”.

What about the Potency [3] of the same molecule?
Its Potency is “inactive”.

With `C[N+]1(C)CCOC(O)(c2ccc(-c3ccc(C4(O)C[N+](C)(C)CCO4)cc3)cc2)C1` (stereo not drawn) as the molecule, how does the Potency [1] read?
The Potency was “inactive”.

What about the Potency [2] of the same molecule?
Its Potency is “inactive”.

What about the Potency [3] of the same molecule?
The Potency was “inactive”.

With `CC(=O)c1c(O)c(C)c(O)c(Cc2c(O)c3c(c(C(=O)/C=C/c4ccccc4)c2O)OC(C)(C)C=C3)c1O` as the molecule, how does the Potency [1] read?
The Potency was 50.1 µM (active).

And the Potency [2]?
The Potency was 11.9 µM (active).

And the Potency [3]?
Its Potency is “inactive”.

What about the Potency [7] of the same molecule?
The Potency was 5.62 µM (active).

With `CCOC(=O)c1ncn2c1[C@@H]1CCCN1C(=O)c1cc(OC)ccc1-2` as the molecule, how does the Potency [2] read?
Its Potency is “inactive”.

With `C[C@@H]1[C@@H]2Cc3ccc(O)cc3[C@@]1(C)CCN2CC1CC1` as the molecule, how does the Potency [4] read?
Its Potency is “inactive”.

What about the Potency [2] of the same molecule?
The Potency was “inactive”.

For `COc1ccc2[nH]c3c(c2c1)CCNC3`, which Potency [2] is on record?
Its Potency is 26.7 µM (active).

With `c1ccc2c(N3CCNCC3)cccc2c1` as the molecule, how does the Potency [1] read?
The Potency was 50.1 µM (active).

What about the Potency [2] of the same molecule?
The Potency was 26.7 µM (active).

What about the Potency [3] of the same molecule?
Its Potency is “inactive”.

Which Potency [1] does the source give for `C[N+](C)(C)CCOC(=O)CBr` here?
The Potency was “inactive”.

What about the Potency [2] of the same molecule?
The Potency was “inactive”.

What about the Potency [3] of the same molecule?
Its Potency is “inactive”.

With `CCS(=O)(=O)Nc1cccc(C(=C2CCCCC2)c2cnc[nH]2)c1` as the molecule, how does the Potency [1] read?
The Potency was “inactive”.

What about the Potency [2] of the same molecule?
Its Potency is “inactive”.

For `Oc1cc(Cl)c(Cl)cc1Cl`, which Potency [4] is on record?
Its Potency is “inactive”.

And the Potency [7]?
The Potency was “inactive”.

What does the source list for `NC(C(=O)O)c1cc(=O)[nH]o1` (stereo not drawn)?
Potency [1]: inactive; Potency [2]: inactive; Potency [3]: inactive

Which Potency [2] does the source give for `CC(=O)OCC1=C(C(=O)O)N2C(=O)[C@@H](NC(=O)CCC[C@@H](N)C(=O)O)[C@H]2SC1` here?
Its Potency is “inactive”.

Which Potency [2] does the source give for `CCCN(CCC)[C@H]1CCc2c(F)ccc(O)c2C1` here?
The Potency was “inactive”.

With `CC[C@H](C)[C@H]1O[C@]2(C=C[C@@H]1C)C[C@@H]1C[C@@H](C/C=C(\C)[C@@H](O[C@H]3C[C@H](OC)[C@@H](O[C@H]4C[C@H](OC)[C@@H](O)[C@H](C)O4)[C@H](C)O3)[C@@H](C)/C=C/C=C3\CO[C@@H]4[C@H](O)C(C)=C[C@@H](C(=O)O1)[C@]34O)O2` as the molecule, how does the Potency [4] read?
Its Potency is “inactive”.

What about the Potency [2] of the same molecule?
Its Potency is “inactive”.

For `NCCc1c[nH]c2ccc(C(N)=O)cc12`, which Potency [1] is on record?
The Potency was “inactive”.

And the Potency [3]?
Its Potency is “inactive”.

With `CN(C(=O)Cc1ccc(Cl)c(Cl)c1)C(CN1CCCC1)c1cccc(OCC(=O)O)c1` (stereo not drawn) as the molecule, how does the Potency [1] read?
The Potency was “inactive”.

And the Potency [2]?
Its Potency is “inactive”.

What about the Potency [3] of the same molecule?
Its Potency is “inactive”.

Which Potency [1] does the source give for `NC(N)=NOCC[C@H](N)C(=O)O` here?
Its Potency is “inactive”.

What about the Potency [2] of the same molecule?
Its Potency is “inactive”.

What about the Potency [3] of the same molecule?
The Potency was “inactive”.

For `C[N+]1(C)CCc2cc3c(cc2[C@H]1[C@@H]1OC(=O)c2c1ccc1c2OCO1)OCO3`, which Potency [2] is on record?
Its Potency is “inactive”.

For `CCCN(CCC)C1Cc2cc(OC)c(OC)cc2C1`, which Potency [1] is on record?
Its Potency is “inactive”.

What about the Potency [2] of the same molecule?
Its Potency is “inactive”.

And the Potency [3]?
Its Potency is “inactive”.

Which results are given for `c1ccc2c(c1)[I+]c1ccccc1-2`?
Potency [1]: 50.1 µM (active); Potency [2]: inactive; Potency [3]: inactive

What does the source list for `CC(Cc1ccc(OCC(=O)O)cc1)NCC(O)c1cccc(Cl)c1` (stereo not drawn)?
Potency [1]: inactive; Potency [2]: inactive; Potency [3]: inactive

Which Potency [5] does the source give for `CCCCCOc1cc2c(cc1-c1cc(/C=C/C(=O)O)ccc1O)C(C)(C)CCC2(C)C` here?
The Potency was 9.87 µM (active).
